In all, about 310,000 compounds went through this assay and about 2,200 (0.71%) showed an effect of 50% or more. The effect is printed as a negative number. Many of the other results were omitted from the sample, so strong results are more common in it than they were.
These compounds were tested against human ether-à-go-go-related gene (hERG) potassium channel (human, UniProt Q12809) (assay: primary screen, population patch clamp on CHO cells stably expressing hERG; higher = less effect of the substance).
Sequence of human ether-à-go-go-related gene (hERG) potassium channel (Q12809 whole entry, looked up): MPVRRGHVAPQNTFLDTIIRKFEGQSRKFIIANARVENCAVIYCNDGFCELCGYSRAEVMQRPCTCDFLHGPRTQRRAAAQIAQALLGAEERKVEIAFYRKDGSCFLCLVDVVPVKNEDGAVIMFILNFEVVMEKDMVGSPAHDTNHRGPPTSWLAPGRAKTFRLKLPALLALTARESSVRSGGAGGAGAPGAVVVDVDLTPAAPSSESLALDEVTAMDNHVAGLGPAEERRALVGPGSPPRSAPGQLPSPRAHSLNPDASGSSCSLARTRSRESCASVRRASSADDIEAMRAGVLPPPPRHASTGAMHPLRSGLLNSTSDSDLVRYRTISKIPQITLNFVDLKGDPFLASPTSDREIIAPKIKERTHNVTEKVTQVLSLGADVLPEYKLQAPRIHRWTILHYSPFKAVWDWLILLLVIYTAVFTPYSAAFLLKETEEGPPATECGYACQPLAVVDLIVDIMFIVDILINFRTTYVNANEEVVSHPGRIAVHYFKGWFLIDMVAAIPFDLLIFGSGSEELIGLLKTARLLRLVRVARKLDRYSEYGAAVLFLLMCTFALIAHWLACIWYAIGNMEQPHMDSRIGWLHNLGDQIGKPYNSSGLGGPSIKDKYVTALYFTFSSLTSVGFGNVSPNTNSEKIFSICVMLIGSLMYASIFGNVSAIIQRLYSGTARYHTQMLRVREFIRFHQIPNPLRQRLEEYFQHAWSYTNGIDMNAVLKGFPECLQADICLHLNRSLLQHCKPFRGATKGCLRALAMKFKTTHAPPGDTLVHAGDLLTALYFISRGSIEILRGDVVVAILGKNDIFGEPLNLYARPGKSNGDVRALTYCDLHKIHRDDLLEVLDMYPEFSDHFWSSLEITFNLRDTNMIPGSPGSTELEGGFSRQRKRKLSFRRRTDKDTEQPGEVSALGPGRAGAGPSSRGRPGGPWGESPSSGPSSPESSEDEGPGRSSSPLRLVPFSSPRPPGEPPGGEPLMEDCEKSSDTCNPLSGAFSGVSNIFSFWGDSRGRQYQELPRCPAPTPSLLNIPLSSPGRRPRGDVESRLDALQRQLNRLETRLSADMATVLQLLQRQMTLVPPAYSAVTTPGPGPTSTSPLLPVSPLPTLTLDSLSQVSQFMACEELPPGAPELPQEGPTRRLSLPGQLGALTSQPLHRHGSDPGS

| Compound | hERG current change (%, negative = inhibition) at 1uM [%] |
| --- | --- |
| CC1(c2ccc([N+](=O)[O-])cc2)Nc2ccccc2S1 (stereo not drawn) | 10.9 |
| CCCCCCn1c(SCC(C)C)nc2c1c(=O)[nH]c(=O)n2C | 10.1 |
| CCOC(=O)C1(Cc2cccc(F)c2)CCN(CC2CC2)CC1 | -2.54 |
| O=C1C2CCCN2C(=O)N1CCCN1CCN(c2ccc([N+](=O)[O-])cc2)CC1 (stereo not drawn) | -63.3 |
| Cc1ccc(NC(=O)C2C(c3ccccc3)C2(Cl)Cl)c(C)c1 (stereo not drawn) | 2.95 |
| COc1ccc(CN2CCOCCOCCOCC2)cc1 | -21.8 |
| COc1ccc(COC(=O)c2ccc(C)c(S(=O)(=O)N3CCOCC3)c2)cc1F | 16 |
| CCCNc1cc(C)oc(=O)c1C(=O)CC | 18.4 |
| COc1ccc(NC(=O)CSc2nnc(Cn3cnc([N+](=O)[O-])n3)n2C)cc1 | 12.5 |
| CN1CCN(C(=O)c2cnn(-c3ccccc3)c2NC(=O)c2ccccc2Br)CC1 | 15.2 |
| COc1ccc(N2CCN(CC(=O)Nc3ccc(SC(F)F)cc3)CC2)cc1 | -35.8 |
| O=c1[nH]cnc2sc(-c3ccccc3)cc12 | 6.92 |
| CS(=O)(=O)N1CCN(C2CCN(Cc3ccccc3)CC2)CC1 | 7.88 |
| CC(CN1CCC(n2nccc2NC(=O)c2ccccc2Cl)CC1)c1ccccc1 (stereo not drawn) | -43.6 |
| CCOc1ccc(NC(=O)c2c3c(nc4ccccc24)CCC3)cc1 | 10.9 |
| CC(=O)CCc1ccc(OCCCCN2CCC(Cc3ccccc3)CC2)cc1.O=C(O)C(=O)O | -68.3 |
| COc1ccc(-n2ccnc2CN2CCCC(CO)(Cc3cccc(OC)c3)C2)cc1 (stereo not drawn) | 0.509 |
| Cc1ccc2nc(NCCO)nc(-c3ccccc3)c2c1 | 1.36 |
| O=c1cc(CS(=O)(=O)c2ccccc2)nc(-c2ccncc2)[nH]1 | 11.3 |
| CCCCCCCCCCOC(=O)Cn1c(COc2ccc(C)cc2)[n+](C)c2ccccc21.[Cl-] | -56.5 |
| O=C(c1ccccc1F)N1CCN(c2ccc([N+](=O)[O-])c3cccnc23)CC1 | -13.2 |

| Compound | hERG current change (%, negative = inhibition) at 1uM [%] |
| --- | --- |
| O=C(CSc1nc2c(sc3ccccc32)c(=O)n1Cc1ccco1)NCC1CCCO1 (stereo not drawn) | -0.521 |
| CCOc1ccccc1NC(=O)C(c1ccccc1)N1CCN(CC(=O)N2CCOCC2)CC1 (stereo not drawn) | -79.7 |
| CCOCCCNC(=O)CN(Cc1ccc(Cl)cc1)S(C)(=O)=O | 8.42 |
| COc1ccccc1NC(=O)c1nc[nH]c1C(=O)Nc1ccccc1OC | 22.2 |
| Cc1cc(=O)n2nc(N3CCCC(C(=O)NCCC4=CCCCC4)C3)sc2n1 (stereo not drawn) | -4.44 |
| COc1ccc(C(=O)C[n+]2cc(-c3ccc(OC)cc3)n3c2CCCC3)cc1.[Br-] | 11.5 |
| CN(CC(=O)Nc1cccc(F)c1)C(=O)c1cc(S(=O)(=O)N2CCCCC2)ccc1N1CCOCC1 | 3.68 |
| CC(C)CCNC(=O)Cc1csc(-c2ccccc2)n1 | 6.54 |
| Nc1ccccc1C(=O)N=Nc1[nH]c(N)c2ccccc12 | 21 |
| Br.O=C(CN1C2=NCCCN2c2ccccc21)c1cccc(Br)c1 | -28.6 |
| CSc1ccc(C2CC(=O)Nc3nc(SC)[nH]c(=O)c32)cc1 (stereo not drawn) | 17 |
| O=[N+]([O-])c1ccc(N2CCCC2)c2ncccc12 | 2.1 |
| Cc1ccc(Nc2nc(N)nc(CN3CCN(Cc4ccccc4)CC3)n2)cc1Cl | -24.5 |
| COCCNC(=S)Nc1ccc2nc(N3CCCC3)cc(C)c2c1 | -50.5 |
| COc1ccc(C(=O)c2coc3ccc(O)c(CN4CCCCC4)c23)cc1 | -61.4 |
| CCN1CCN(c2ccc([N+](=O)[O-])cc2C(=O)c2ccc(Cl)cc2)CC1 | -58.3 |
| CCCCN(C)C(=O)C1CCN(C/C(C)=C/c2ccccc2)CC1.O=C(O)C(=O)O | -54.3 |
| Cc1ccc(CN2CCN(Cc3cccc(C)n3)CC2CCO)cc1 (stereo not drawn) | -2.38 |
| Cc1ccc(S(=O)(=O)N2c3ccccc3-c3c(ssc3=S)C2(C)C)cc1 | -1.68 |
| CCN(CC)CCNCc1cc(Br)ccc1OCC(=O)NCc1ccccc1.Cl | -54.6 |
| O=C(c1cc([N+](=O)[O-])ccc1Cl)N1CCN(c2ccc(F)cc2)CC1 | 0.85 |
